The full data set covers some 8,800 targets. This sample favours those with a hit. About 0.5% of all pairs of compound and target were hits. A number with no mark means an inactive call.
Key:
Test in all cases: log2 fold change, soluble protein after heating vs DMSO (PISA); higher = thermal stabilisation; K562 lysate, 10 uM; active = over 0.2 and 3.5 SD of the protein, either way, in both replicates (recomputed)
nilotinib = compound: Cc1cn(-c2cc(NC(=O)c3ccc(C)c(Nc4nccc(-c5cccnc5)n4)c3)cc(C(F)(F)F)c2)cn1 [nilotinib]
Procedure, shortened: (§1)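 Following dounce homogenisation of K562 pellets in PBS pH 7.4 with 1 mM MgCl2, crude extract at 1 mg/mL protein was incubated for 30 min with 10 μM compound. Aliquots were then heated for 3 min over 48°C-58°C and pooled, NP-40 was added to 0.5% at 4°C, and soluble protein was recovered as the supernatant at 21,000xg for 90 min. Channel-sum-equalised TMTpro 16plex LC-MS/MS quantified this protein. Each value, from duplicates, is a log-two fold change in thermal stability relative to solvent controls.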

[1] = compound: Cc1nc(Nc2n[nH]c3c2CN(C(=O)N[C@H](CN(C)C)c2ccccc2)C3(C)C)c2sccc2n1
Procedure, shortened: as §1

dasatinib = compound: Cc1nc(Nc2ncc(C(=O)Nc3c(C)cccc3Cl)s2)cc(N2CCN(CCO)CC2)n1 [dasatinib]
Procedure, shortened: as §1

[2] = compound: Cc1ncc(-c2ccnc(Nc3ccc(S(C)(=O)=O)cc3)n2)n1C(C)C
Procedure, shortened: as §1

[3] = compound: Cn1cc(-c2ccc3c(c2)CCN3C(=O)Cc2cccc(C(F)(F)F)c2)c2c(N)ncnc21
Procedure, shortened: as §1

quisinostat = compound: Cn1cc(CNCC2CCN(c3ncc(C(=O)NO)cn3)CC2)c2ccccc21 [quisinostat]
Procedure, shortened: as §1

tipifarnib = compound: Cn1cncc1[C@@](N)(c1ccc(Cl)cc1)c1ccc2c(c1)c(-c1cccc(Cl)c1)cc(=O)n2C [tipifarnib]
Procedure, shortened: as §1

[4] = compound: NC(=O)Nc1cc(-c2cccc(F)c2)sc1C(=O)N[C@H]1CCCNC1
Procedure, shortened: as §1

[5] = compound: NC(=O)c1cnc(N[C@@H]2CCCC[C@@H]2N)nc1Nc1cccc(-n2nccn2)c1
Procedure, shortened: as §1

[6] = compound: NC1(c2ccc(-c3nc4ccn5c(=O)[nH]nc5c4cc3-c3ccccc3)cc2)CCC1
Procedure, shortened: as §1

Chain of UniProt P23219 (P23219 whole entry, looked up): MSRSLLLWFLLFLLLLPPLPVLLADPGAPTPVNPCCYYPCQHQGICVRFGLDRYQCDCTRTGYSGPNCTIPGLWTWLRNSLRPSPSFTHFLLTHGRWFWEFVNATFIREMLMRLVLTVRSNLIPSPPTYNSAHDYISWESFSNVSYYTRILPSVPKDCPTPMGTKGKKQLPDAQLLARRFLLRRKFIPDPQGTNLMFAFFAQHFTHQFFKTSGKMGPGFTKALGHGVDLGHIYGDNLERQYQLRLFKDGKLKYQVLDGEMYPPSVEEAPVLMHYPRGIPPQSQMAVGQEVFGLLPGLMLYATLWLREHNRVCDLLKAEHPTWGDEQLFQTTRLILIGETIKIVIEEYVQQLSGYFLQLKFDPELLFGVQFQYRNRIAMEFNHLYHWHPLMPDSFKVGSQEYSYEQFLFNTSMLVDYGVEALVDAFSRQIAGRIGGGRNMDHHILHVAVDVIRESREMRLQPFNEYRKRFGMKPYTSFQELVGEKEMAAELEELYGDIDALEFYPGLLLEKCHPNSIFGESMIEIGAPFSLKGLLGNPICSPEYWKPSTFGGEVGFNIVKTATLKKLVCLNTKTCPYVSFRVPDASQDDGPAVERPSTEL
Chain of UniProt Q9H4Z3 (Q9H4Z3 whole entry, looked up): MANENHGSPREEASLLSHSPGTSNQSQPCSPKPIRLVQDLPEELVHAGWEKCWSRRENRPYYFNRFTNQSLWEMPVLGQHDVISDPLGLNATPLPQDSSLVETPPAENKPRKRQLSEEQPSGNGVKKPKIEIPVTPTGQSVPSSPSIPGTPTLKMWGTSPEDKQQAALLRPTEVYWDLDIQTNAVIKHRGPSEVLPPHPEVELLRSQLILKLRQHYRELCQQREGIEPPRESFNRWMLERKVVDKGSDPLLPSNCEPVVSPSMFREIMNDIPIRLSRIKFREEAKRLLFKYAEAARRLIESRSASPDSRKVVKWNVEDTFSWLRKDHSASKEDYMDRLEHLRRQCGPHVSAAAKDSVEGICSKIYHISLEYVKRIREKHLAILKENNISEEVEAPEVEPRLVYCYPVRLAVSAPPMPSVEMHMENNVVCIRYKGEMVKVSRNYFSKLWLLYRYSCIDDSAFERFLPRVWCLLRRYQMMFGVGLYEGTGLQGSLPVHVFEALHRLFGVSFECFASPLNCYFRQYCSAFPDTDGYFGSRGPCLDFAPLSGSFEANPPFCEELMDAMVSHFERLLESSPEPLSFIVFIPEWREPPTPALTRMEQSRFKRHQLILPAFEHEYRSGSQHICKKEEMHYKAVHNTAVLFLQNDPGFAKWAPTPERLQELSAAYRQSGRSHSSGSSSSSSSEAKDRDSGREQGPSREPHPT
Chain of UniProt Q9Y446 (Q9Y446 whole entry, looked up): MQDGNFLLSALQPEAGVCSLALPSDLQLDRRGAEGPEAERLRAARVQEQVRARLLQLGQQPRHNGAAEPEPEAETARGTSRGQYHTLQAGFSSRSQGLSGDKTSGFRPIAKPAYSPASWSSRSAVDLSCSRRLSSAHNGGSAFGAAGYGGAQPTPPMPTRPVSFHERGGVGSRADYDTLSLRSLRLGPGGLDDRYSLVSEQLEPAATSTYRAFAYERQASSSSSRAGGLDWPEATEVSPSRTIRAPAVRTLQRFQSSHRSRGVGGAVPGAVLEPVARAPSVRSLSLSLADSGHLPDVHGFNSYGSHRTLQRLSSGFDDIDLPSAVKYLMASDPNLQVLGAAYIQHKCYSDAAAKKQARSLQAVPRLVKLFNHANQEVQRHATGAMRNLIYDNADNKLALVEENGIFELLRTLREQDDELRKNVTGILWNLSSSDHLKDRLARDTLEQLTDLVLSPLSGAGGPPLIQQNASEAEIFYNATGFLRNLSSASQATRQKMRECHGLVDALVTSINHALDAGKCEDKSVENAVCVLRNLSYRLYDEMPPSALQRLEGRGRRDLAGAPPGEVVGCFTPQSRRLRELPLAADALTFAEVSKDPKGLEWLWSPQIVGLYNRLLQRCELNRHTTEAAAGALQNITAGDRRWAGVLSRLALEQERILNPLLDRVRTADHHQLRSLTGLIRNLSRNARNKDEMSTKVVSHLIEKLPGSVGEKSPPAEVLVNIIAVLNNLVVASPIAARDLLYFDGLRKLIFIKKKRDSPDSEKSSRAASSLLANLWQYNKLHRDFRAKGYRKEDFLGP
Chain of UniProt Q8TD55 (Q8TD55 whole entry, looked up): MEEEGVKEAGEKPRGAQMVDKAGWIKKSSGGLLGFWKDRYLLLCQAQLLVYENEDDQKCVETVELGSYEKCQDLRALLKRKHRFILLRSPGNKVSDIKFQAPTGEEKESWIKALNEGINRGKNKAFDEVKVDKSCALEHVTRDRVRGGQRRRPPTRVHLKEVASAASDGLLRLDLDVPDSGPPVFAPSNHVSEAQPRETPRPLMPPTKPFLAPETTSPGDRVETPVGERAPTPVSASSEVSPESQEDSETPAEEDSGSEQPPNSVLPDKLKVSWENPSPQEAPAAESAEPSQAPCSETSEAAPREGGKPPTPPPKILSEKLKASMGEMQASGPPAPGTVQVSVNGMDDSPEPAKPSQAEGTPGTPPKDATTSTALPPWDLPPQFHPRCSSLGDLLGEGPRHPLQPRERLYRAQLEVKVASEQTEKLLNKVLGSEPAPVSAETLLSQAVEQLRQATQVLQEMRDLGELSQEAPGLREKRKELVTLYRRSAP
Chain of UniProt Q8TCG2 (Q8TCG2 whole entry, looked up): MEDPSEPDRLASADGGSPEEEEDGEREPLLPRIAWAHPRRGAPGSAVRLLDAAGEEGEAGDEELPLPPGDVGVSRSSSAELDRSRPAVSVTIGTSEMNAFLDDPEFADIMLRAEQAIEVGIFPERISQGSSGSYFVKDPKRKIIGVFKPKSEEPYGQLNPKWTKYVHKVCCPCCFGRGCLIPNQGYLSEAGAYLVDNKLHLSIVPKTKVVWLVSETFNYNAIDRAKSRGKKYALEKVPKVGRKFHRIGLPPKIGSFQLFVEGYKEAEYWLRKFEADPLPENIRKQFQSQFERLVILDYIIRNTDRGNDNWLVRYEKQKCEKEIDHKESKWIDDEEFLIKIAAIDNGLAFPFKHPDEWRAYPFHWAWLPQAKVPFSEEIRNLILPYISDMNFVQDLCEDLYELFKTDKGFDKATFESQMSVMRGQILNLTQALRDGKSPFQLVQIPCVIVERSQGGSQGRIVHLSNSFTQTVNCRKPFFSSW
Chain of UniProt P41219 (P41219 whole entry, looked up): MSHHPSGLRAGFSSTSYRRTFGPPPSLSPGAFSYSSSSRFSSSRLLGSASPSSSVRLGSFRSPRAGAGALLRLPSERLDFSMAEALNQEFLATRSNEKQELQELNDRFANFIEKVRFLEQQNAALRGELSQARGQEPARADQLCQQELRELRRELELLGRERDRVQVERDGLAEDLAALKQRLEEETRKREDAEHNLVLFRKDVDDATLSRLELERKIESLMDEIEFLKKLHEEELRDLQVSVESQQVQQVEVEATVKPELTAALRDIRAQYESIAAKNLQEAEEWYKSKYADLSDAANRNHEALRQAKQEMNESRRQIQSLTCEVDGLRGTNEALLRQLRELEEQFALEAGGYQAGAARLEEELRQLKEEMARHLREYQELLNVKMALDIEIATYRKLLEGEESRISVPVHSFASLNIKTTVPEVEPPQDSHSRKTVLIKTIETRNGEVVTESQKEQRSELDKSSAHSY
Chain of UniProt Q8WUM4 (Q8WUM4 whole entry, looked up): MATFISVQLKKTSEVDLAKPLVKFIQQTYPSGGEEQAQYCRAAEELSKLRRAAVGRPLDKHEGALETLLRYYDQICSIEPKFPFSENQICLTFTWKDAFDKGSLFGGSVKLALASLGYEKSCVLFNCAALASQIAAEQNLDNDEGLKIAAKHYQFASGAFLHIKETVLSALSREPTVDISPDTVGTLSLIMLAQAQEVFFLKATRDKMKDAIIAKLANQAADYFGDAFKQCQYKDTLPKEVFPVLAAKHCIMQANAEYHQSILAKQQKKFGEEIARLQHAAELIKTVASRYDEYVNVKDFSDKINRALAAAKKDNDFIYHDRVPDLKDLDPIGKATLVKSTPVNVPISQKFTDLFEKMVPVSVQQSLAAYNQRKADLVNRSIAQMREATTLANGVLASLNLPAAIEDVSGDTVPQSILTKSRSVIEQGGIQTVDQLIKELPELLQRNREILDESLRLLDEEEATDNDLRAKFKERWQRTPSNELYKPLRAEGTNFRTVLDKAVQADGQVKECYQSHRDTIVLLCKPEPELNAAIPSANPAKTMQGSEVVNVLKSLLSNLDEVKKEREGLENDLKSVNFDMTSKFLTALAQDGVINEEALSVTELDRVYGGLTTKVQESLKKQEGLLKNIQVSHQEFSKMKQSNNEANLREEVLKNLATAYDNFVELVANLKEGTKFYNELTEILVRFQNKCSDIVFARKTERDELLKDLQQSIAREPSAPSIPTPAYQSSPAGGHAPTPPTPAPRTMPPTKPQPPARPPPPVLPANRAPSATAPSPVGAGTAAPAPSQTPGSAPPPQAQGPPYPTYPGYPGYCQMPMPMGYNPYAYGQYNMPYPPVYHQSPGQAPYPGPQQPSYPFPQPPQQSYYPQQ
Chain of UniProt Q9H939 (Q9H939 whole entry, looked up): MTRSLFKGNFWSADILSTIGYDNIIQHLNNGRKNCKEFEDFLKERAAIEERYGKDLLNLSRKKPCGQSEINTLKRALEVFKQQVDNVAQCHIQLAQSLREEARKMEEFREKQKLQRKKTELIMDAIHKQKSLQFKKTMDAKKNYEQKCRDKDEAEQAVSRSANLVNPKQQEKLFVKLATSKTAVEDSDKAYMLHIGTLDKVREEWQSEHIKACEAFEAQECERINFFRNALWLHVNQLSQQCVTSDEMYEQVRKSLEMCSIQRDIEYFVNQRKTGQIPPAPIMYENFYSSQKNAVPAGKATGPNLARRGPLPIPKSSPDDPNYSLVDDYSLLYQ
Chain of UniProt Q96I23 (Q96I23 whole entry, looked up): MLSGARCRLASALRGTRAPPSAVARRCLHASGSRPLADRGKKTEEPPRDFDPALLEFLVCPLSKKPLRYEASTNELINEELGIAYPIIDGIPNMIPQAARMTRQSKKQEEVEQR
Chain of UniProt P06454 (P06454 whole entry, looked up): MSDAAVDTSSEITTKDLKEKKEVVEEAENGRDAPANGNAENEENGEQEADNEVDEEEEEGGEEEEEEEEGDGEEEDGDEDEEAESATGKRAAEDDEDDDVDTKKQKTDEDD

| Target | log2 fold change (nilotinib) | log2 fold change [1] | log2 fold change (dasatinib) | log2 fold change [2] | log2 fold change [3] | log2 fold change (quisinostat) | log2 fold change (tipifarnib) | log2 fold change [4] | log2 fold change [5] | log2 fold change [6] |
| --- | --- | --- | --- | --- | --- | --- | --- | --- | --- | --- |
| PDE2A (UniProt O00408) | 0.021 | -0.033 | 0.042 | -0.008 | 0.035 | 0.026 | 0.042 | 0.006 | 0.08 | -0.184 |
| PTMA (UniProt P06454) | 0.008 | -0.046 | 0.056 | 0.019 | -0.025 | 0.047 | 0.045 | 0.017 | 0.032 | -0.006 |
| PLIN2 (UniProt Q99541) | 0.088 | -0.012 | -0.092 | 0 | 0.008 | -0.031 | -0.153 | 0.038 | -0.003 | -0.018 |
| PTPN6 isoform 4 (UniProt P29350) | -0.002 | -0.028 | 0.028 | -0.043 | 0.071 | 0.01 | 0.055 | -0.03 | -0.128 | 0.062 |
| PI4K2B (UniProt Q8TCG2) | -0.037 | 0.021 | -0.021 | 0.069 | 0.092 | 0.063 | -0.036 | 0.076 | 0.689 (active) | 0.009 |
| PIP4K2B (UniProt P78356) | 0.032 | 0.024 | 0.151 | 0.093 | 0.008 | -0.017 | -0.007 | 0 | 0.002 | -0.034 |
| PEX2 (UniProt P28328) | 0.059 | -0.158 | -0.078 | -0.041 | 0.039 | 0.054 | 0.048 | 0.143 | 0.116 | -0.106 |
| PCIF1 (UniProt Q9H4Z3) | 0.018 | -0.089 | 0.118 | 0.011 | -0.439 (active) | 0.019 | 0.015 | -0.016 | -0.006 | 0.022 |
| PRG4 (UniProt Q92954) | -0.092 | 0.196 | -0.028 | 0.196 | 0.024 | -0.285 | 0.17 | 0.057 | -0.09 | – |
| PHKA2 (UniProt P46019) | 0.005 | 0.163 | -0.05 | 0.019 | -0.028 | -0.148 | 0.015 | 0.302 (active) | 0.001 | -0.037 |
| QKI (UniProt Q96PU8) | -0.053 | 0.006 | -0.02 | 0.062 | -0.038 | -0.013 | -0.024 | 0.055 | -0.005 | -0.008 |
| PSTPIP2 (UniProt Q9H939) | 0.029 | 0.016 | -0.056 | 0.028 | 0.023 | -0.037 | -0.008 | 0.008 | -0.007 | 0.007 |
| PYURF (UniProt Q96I23) | -0.03 | 0.051 | 0.002 | 0.004 | 0.048 | 0.011 | -0.009 | -0.075 | -0.064 | -0.006 |
| PHKB isoform 3 (UniProt Q93100) | -0.007 | 0.121 | -0.023 | 0.001 | 0.008 | -0.063 | -0.035 | 0.28 (active) | 0.004 | -0.058 |
| PRPH isoform 2 (UniProt P41219) | -0.022 | 0.032 | -0.019 | -0.024 | 0.036 | 0.034 | -0.02 | -0.027 | 0.028 | 0.094 |
| PIK3C3 (UniProt Q8NEB9) | -0.001 | -0.011 | -0.05 | 0.062 | -0.025 | -0.022 | -0.054 | 0.027 | 0.04 | -0.008 |
| POLD3 (UniProt Q15054) | 0.03 | -0.014 | -0.002 | 0.029 | 0.007 | -0.049 | 0.002 | 0.013 | 0.018 | -0.027 |
| PIK3R1 (UniProt P27986) | -0.041 | -0.072 | -0.024 | 0.058 | 0.004 | -0.027 | 0.039 | 0.042 | 0.021 | 0.249 |
| PPP4R2 (UniProt Q9NY27) | 0.012 | 0.018 | 0.029 | 0.005 | -0.028 | -0.009 | -0.042 | -0.011 | 0.009 | -0.01 |
| PPOX (UniProt P50336) | 0.227 | -0.001 | 0.086 | 0.054 | -0.004 | 0.129 | -0.012 | -0.019 | -0.008 | -0.036 |
| PITRM1 isoform 2 (UniProt Q5JRX3) | 0.014 | -0.035 | 0.011 | -0.021 | -0.002 | 0.021 | 0.013 | 0.005 | 0 | -0.008 |
| PDCD6IP isoform 2 (UniProt Q8WUM4) | -0.018 | 0.007 | -0.042 | 0.004 | 0.022 | 0.002 | 0.016 | -0.001 | 0.018 | 0.002 |
| PKP3 isoform 2 (UniProt Q9Y446) | -0.034 | -0.021 | 0 | -0.039 | -0.001 | -0.012 | 0.007 | -0.051 | -0.021 | 0.02 |
| PTGS1 isoform 6 (UniProt P23219) | 0.021 | 0.058 | 0.034 | 0.043 | 0.053 | -0.04 | -0.039 | 0.022 | -0.008 | 0.001 |
| PIP4P2 (UniProt Q8N4L2) | 0.287 (active) | -0.073 | -0.171 | -0.015 | -0.048 | 0.035 | -0.148 | -0.016 | 0.121 | -0.007 |
| PLEKHO2 (UniProt Q8TD55) | 0.207 | -0.237 | -0.096 | 0.118 | -0.039 | 0.062 | -0.192 | 0.068 | -0.071 | 0.873 (active) |
| PTPN23 (UniProt Q9H3S7) | -0.003 | -0.029 | -0.034 | -0.002 | 0.01 | 0.002 | 0 | 0.024 | 0.025 | 0.005 |
